The supplement of paper PMC11732987, “Enantioselective OTUD7B fragment discovery through chemoproteomics screening and high-throughput optimisation” (Communications Chemistry, 2025)

What was measured:
Assay in all cases: log2 ratio of Biotin-Ahx-Ub-VS probe labelling (fragment/DMSO); higher = less target engagement (more negative = stronger competition), active = hit call of the paper (q ≤ 0.05, log2 ratio ≤ -1)
Conditions in all cases: compound concentration: 200 uM; treatment time: 3 h
[1] = target: T1, USP19 (UniProt O94966)
T1 sequence (whole entry): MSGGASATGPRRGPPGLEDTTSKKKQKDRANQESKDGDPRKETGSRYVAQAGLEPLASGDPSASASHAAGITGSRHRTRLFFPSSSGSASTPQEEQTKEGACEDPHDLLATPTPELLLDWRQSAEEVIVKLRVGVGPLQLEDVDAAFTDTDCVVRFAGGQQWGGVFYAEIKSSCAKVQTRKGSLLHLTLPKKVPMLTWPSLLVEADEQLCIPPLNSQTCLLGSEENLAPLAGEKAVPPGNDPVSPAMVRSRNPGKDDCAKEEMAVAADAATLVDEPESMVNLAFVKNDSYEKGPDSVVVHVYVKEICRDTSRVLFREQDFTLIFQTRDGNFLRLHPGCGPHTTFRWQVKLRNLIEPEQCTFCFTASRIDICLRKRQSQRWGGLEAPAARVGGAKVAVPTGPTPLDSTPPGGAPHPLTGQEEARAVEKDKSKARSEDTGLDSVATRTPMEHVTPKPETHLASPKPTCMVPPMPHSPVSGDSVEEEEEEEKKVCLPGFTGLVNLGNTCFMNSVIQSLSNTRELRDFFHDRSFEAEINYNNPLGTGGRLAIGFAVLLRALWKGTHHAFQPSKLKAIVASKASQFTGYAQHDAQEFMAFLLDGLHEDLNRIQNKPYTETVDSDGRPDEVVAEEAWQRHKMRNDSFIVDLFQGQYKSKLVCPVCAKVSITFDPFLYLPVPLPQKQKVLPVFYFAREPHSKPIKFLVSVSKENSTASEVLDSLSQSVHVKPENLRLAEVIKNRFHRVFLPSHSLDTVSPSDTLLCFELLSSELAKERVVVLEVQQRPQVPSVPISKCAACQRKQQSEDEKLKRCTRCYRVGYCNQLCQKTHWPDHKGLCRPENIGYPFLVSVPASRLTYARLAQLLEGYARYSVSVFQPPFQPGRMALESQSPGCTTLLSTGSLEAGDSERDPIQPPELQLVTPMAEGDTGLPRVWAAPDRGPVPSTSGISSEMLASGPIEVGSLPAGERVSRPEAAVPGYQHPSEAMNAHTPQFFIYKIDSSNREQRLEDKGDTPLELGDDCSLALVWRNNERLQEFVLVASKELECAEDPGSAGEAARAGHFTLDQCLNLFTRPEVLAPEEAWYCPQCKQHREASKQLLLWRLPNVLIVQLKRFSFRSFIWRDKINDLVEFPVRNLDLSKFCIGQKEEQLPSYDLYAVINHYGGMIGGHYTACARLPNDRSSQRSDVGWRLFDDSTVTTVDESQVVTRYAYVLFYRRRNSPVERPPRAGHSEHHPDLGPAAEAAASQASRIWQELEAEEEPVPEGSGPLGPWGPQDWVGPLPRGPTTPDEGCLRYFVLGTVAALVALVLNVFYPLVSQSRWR
Summary of the method: (§1)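 HEK293T lysate in Tris/CHAPS/IGEPAL buffer with protease inhibitors (495 µg per sample) was given fragment at 200 µM or vehicle for 3 h, in triplicate. It then received Biotin-Ahx-Ub-VS at 0.5 µM final for 1 h. Labelled DUBs were NeutrAvidin-enriched, digested with LysC and trypsin, and run by diaPASEF LC-MS/MS. Values are average log2 fragment/vehicle ratios by unpaired t-test on global-median-normalised Spectronaut quantities of proteins with ≥2 unique peptides.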

[2] = target: T2, USP22 (UniProt Q9UPT9)
T2 sequence (whole entry): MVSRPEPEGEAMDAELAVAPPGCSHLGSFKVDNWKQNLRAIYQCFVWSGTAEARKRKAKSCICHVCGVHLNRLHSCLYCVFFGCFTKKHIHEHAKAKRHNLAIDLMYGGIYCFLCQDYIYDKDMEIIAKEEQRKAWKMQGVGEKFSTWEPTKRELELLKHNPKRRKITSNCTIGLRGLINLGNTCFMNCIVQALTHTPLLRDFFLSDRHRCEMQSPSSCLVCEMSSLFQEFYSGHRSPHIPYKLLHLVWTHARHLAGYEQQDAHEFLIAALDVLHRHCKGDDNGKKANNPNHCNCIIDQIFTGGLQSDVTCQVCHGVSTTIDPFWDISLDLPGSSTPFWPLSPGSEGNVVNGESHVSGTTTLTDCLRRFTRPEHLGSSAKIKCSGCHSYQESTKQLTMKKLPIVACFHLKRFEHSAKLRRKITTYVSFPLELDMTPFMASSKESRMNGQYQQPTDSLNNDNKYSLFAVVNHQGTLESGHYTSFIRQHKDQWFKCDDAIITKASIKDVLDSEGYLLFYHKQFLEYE
Summary of the method: as §1

[3] = target: USP24 (UniProt Q9UPU5)
Summary of the method: as §1

[4] = target: T3, USP25 (UniProt Q9UHP3)
T3 sequence (whole entry): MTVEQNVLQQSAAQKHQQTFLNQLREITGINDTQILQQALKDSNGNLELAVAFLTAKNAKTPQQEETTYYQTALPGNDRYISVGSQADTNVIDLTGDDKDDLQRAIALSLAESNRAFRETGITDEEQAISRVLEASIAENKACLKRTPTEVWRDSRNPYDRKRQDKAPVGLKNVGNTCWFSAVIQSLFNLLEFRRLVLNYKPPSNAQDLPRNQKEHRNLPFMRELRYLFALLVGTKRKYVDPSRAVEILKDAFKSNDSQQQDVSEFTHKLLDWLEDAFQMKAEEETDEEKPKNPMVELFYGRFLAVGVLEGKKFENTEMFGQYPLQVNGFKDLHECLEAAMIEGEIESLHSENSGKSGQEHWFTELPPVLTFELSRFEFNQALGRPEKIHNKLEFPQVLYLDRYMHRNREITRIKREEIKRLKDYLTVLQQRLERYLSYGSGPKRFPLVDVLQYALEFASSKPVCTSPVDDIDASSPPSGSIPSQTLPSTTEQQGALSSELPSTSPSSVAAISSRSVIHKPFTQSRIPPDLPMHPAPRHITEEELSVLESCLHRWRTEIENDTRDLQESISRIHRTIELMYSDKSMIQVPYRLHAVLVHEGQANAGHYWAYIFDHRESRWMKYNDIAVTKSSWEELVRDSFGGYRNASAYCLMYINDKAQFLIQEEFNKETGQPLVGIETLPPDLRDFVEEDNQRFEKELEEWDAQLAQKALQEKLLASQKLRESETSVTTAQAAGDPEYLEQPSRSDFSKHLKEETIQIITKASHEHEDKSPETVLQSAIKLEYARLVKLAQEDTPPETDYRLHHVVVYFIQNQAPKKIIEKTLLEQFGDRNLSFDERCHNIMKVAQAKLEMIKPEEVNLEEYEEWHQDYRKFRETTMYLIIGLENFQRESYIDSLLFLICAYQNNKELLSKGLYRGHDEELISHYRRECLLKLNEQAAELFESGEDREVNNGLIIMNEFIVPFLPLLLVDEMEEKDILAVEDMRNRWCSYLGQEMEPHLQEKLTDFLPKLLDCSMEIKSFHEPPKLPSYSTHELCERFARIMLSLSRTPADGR
Summary of the method: as §1

[5] = target: T4, USP28 (UniProt Q96RU2)
T4 sequence (whole entry): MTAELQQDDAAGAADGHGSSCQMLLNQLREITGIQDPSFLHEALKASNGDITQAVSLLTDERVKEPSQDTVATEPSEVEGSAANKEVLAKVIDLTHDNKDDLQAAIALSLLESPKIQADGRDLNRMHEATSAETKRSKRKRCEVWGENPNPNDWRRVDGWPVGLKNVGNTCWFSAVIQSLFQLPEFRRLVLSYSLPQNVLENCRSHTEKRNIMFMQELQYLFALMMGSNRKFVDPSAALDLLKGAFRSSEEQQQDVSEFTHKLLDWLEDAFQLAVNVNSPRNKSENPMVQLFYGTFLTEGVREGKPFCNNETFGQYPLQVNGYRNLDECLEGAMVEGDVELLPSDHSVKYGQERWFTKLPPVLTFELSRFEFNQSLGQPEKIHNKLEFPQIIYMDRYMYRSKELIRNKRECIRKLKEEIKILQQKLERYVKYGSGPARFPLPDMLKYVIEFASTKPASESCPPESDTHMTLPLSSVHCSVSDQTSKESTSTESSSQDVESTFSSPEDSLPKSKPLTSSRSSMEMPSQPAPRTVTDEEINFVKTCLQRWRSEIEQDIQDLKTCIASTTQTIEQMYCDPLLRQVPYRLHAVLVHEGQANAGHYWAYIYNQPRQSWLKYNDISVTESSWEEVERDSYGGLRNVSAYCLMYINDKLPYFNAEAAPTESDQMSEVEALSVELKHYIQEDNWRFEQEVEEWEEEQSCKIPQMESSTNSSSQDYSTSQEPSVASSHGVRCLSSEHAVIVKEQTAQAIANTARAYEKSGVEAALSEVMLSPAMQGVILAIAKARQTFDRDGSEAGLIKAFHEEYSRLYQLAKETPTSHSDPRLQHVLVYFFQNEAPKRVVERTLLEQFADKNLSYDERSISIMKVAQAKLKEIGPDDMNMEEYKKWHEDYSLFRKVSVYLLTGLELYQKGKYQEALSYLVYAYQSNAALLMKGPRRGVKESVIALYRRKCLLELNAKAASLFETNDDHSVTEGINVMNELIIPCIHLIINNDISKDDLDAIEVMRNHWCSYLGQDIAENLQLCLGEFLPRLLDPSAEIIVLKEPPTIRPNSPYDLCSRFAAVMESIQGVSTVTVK
Summary of the method: as §1

Measured: log2 ratio of Biotin-Ahx-Ub-VS probe labelling

Sequence of USP24 (Q9UPU5 whole entry): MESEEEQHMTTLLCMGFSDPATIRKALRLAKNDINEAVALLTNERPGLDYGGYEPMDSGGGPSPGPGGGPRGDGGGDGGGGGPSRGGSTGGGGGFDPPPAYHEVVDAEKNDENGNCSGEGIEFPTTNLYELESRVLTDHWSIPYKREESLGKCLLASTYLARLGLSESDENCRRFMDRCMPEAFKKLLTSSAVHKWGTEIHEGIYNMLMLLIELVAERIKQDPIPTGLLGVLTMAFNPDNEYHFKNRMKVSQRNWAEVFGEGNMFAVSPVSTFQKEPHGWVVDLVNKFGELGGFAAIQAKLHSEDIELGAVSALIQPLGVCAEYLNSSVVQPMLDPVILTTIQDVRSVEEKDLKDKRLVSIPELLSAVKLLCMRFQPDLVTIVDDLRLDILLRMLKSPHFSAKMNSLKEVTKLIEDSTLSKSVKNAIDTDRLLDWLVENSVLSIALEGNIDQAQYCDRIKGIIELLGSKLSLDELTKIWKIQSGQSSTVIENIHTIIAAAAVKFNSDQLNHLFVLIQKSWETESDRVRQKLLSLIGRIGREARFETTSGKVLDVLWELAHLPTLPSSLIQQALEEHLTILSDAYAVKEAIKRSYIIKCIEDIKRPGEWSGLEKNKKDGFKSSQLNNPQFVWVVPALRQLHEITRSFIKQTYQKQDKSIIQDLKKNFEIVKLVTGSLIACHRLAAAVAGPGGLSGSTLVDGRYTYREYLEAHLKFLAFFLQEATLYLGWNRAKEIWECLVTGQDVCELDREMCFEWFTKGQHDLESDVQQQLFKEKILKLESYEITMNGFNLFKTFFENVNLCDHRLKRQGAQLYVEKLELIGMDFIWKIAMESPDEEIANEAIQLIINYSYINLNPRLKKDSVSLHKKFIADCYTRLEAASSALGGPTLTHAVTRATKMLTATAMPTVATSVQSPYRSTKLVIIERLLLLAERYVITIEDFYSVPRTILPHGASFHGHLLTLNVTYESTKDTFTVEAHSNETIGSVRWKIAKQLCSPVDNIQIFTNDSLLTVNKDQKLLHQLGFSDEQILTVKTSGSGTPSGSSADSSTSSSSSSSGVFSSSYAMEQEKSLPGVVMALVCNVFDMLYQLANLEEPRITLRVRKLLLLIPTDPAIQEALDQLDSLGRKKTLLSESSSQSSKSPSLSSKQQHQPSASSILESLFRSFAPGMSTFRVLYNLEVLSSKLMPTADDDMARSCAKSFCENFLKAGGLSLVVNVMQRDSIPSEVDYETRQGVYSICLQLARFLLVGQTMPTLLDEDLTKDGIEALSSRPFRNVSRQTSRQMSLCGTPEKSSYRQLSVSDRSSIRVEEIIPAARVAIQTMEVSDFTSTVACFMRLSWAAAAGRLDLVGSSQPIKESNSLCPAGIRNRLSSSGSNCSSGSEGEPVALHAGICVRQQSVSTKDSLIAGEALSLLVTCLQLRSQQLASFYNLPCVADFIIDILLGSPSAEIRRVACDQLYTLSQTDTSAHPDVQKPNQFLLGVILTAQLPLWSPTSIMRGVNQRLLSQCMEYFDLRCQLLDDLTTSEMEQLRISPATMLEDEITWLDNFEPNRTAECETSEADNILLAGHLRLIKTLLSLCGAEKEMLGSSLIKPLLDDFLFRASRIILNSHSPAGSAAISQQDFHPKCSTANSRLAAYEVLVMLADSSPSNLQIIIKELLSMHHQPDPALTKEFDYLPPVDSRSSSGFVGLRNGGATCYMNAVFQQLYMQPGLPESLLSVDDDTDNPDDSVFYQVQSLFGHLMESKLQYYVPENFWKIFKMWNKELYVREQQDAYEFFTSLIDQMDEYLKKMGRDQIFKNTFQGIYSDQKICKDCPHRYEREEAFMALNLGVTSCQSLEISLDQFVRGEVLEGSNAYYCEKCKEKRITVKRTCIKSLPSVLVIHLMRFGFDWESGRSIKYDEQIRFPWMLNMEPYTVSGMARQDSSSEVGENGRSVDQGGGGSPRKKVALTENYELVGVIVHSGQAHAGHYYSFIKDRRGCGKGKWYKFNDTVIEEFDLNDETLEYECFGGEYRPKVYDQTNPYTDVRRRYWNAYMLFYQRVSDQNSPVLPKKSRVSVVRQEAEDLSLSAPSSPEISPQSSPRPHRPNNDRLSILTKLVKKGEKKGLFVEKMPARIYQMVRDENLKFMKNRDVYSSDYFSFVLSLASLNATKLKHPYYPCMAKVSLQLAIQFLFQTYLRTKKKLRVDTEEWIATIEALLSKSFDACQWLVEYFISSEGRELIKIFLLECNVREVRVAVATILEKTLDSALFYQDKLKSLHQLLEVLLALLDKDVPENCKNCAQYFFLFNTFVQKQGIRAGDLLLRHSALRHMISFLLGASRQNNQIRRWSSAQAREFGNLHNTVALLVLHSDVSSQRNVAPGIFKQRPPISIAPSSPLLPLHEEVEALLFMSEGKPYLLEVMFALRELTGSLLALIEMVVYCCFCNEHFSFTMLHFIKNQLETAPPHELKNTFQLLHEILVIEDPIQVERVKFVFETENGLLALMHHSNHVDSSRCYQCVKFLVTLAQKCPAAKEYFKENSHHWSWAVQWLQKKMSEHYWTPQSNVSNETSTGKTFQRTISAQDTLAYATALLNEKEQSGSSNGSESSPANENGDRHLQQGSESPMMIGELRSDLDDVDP

Cl.O=C(CN1CCN(C(=O)CCl)CC1)Nc1ccc(F)cc1
inactive: [1] -0.172 | [2] 0.179 | [3] -0.098 | [4] 0.0867 | [5] 0.0845
